The values that follow come from PubChem BioAssay (Tox21).

Records with an inconclusive call do not appear. Entries that show only a call come without a potency. Active and inactive are the calls of the source. Calls come from the whole dose curve; as a rule, active = well fitted activation curve with a large enough effect in the repeat runs; inconclusive = weak or mixed curves; inactive = no such curve, though single readings can be large or run the other way.
Potency is the fitted concentration of half-maximal effect.

The test is described as follows: qHTS assay for small molecules that induce genotoxicity in human embryonic kidney cells expressing luciferase-tagged ATAD5 (AID 651632). Note: nearly all actives have a fitted effect of over 15% in size. As to conditions: HEK293T ATAD5-luciferase induction, 16 h; series mostly up to 83.3 µM. The text has this: U.S. Tox21 Program National Center for Advancing Translational Sciences [NCATS] NIH Chemical Genomics Center [NCGC] U.S. Environmental Protection Agency [EPA] National Institutes of Environmental Health Sciences [NIEHS] National Toxicology Program [NTP] U.S. Food and Drug Administration [FDA] Tox21 Assay Overview: As cancer cells divide rapidly and during every cell division they need to duplicate their genome by DNA replication. The failure to do so results in the cancer cell death. Based on this concept, many chemotherapeutic agents were developed but have limitations such as low efficacy and severe side effects etc. A new cell based assay was developed to find the compounds that effectively block DNA replication either by directly damaging DNA or by inhibiting other cellular mechanisms. Enhanced Level of Genome Instability Gene 1 (ELG1; human ATAD5) protein levels increase in response to various types of DNA damage. Using a luciferase reporter-gene tagged with ATAD5, a cell-based assay [developed by Kyungjae Myung, NHGRI, NIH] was used to measure the induction of ATAD5 in human embryonic kidney cells (HEK293T). So, increase in luciferase activity can be used to identify the compounds that cause genetic stress.
Tox21 Assay Protocol Summary: For genotoxicity screening, 2,000 cells in 5 uL/well were dispensed into white, solid-bottom 1536-well plates using a Multidrop Combi (Thermo Scientific) dispenser. Following transfer of 23 nL compound or DMSO vehicle by a pin tool, the plates were incubated 16 hr at 37C and 5% CO2. 5 ul Amplite (AAT Bioquest, Inc.) was then added to each plate and following 30 min incubation at room temperature, luciferase activity was quantified on a ViewLux CCD-based plate reader.
On the technique in general: In qHTS, concentration-response curves come from the screen itself.
For `CCCC1CCC(=O)O1` (stereo not given), the Potency entry is “inactive”.

For the compound `C=CCCCCCCCCO`, the Potency entry was “inactive”. In the case of `CCC/C=C/CO` it was “inactive”; in that of `CC(C)C(=O)OC/C=C/c1ccccc1`, “inactive”; in that of `CCCCc1ccc2nc(NC(=O)OC)[nH]c2c1`, 0.804 µM (active). Turning to `CCOc1ccc(OCC)c(Cl)c1`, the Potency result is “inactive”.

Take `O=C(O)c1ccccc1Nc1cc(Cl)ccc1C(=O)O`: the Potency result was “inactive”.

In the case of `ICCc1ccccc1`, the Potency result was “inactive”. Then `CCCCCCC`, with “inactive”; and `FC(F)(F)C(F)(F)C(F)(F)C(F)(F)C(F)(F)C(F)(F)C(F)(F)C(F)(F)Br`, with “inactive”. In the case of `OCCN1CCN(CCO)CC1` it was “inactive”; in that of `CN1CCC[C@@H]1Cc1c[nH]c2ccc(CCS(=O)(=O)c3ccccc3)cc12`, “inactive”; in that of `CCOC(=O)CS`, “inactive”. As for `O=c1[nH]c(=O)n([C@H]2C[C@H](O)[C@@H](CO)O2)cc1C(F)(F)F`, the Potency entry was “inactive”. Then `COC(=O)C(C)O` (stereo not given), with “inactive”. In the case of `CC(C)C1=CC2=CC[C@@H]3[C@](C)(CCC[C@@]3(C)C(=O)O)[C@H]2CC1` it was “inactive”; in that of `NC(=O)Cc1cccc(C(=O)c2ccccc2)c1N`, “inactive”.

On to `C1CSCCS1`, for which the Potency entry was “inactive”. In the case of `CCOC(=O)NCCC[Si](OCC)(OCC)OCC` it was “inactive”; in that of `CNCCC(Oc1ccccc1OC)c1ccccc1` (stereo not given), “inactive”; in that of `COc1ccc(S(=O)(=O)Nc2nnc(CC(C)C)s2)cc1`, “inactive”. As for `CCOC(=O)[C@H](CCc1ccccc1)N[C@@H](C)C(=O)N1Cc2cc(OC)c(OC)cc2C[C@H]1C(=O)O`, the Potency result is “inactive”. With `O=CCCc1ccccc1`, the Potency entry was “inactive”. As to `Cc1ccc([N+](=O)[O-])cc1Cl`, the Potency entry is “inactive”. In the case of `CC(C)C(=O)OCC(C)(C)C(O)C(C)C` (stereo not given) it was “inactive”; in that of `NS(=O)(=O)c1cc(-c2nn[nH]n2)c(NCc2cccs2)cc1Cl`, “inactive”. Then `CC(=O)N(CC(O)CN(C(C)=O)c1c(I)c(C(=O)NCC(O)CO)c(I)c(C(=O)NCC(O)CO)c1I)c1c(I)c(C(=O)NCC(O)CO)c(I)c(C(=O)NCC(O)CO)c1I` (stereo not given), with “inactive”; and `O=C(O)c1cccc(Cl)c1Cl`, with “inactive”; and `CC(=O)OC1C2(C)CCC(C2)C1(C)C` (stereo not given), with “inactive”. Then `OCCN(CCO)CCN(CCO)CCO`, with “inactive”.

Turning to `CCCN(CCC)C(=O)C(CCC(=O)O)NC(=O)c1ccccc1` (stereo not given), the Potency entry was “inactive”. In the case of `Cc1nc(-c2ccccn2)ncc1C(=O)Nn1cc(C)c2cc(F)ccc21`, the Potency result was “inactive”.

Regarding `CCN(CC)CCOc1ccc(Cc2ccccc2)cc1`, the Potency entry was “inactive”.

`CCOc1ccccc1N`: the Potency entry is “inactive”.

`CCOC(=O)c1ccccc1O`: the Potency entry was “inactive”.

Turning to `CC(C)C[C@H](NC(=O)OCC1c2ccccc2-c2ccccc21)C(=O)O`, the Potency is 12.2 µM (active). In the case of `CC1=C(O)C(=O)OC1C` (stereo not given) it was “inactive”; in that of `CN1[C@@H]2CC[C@H]1CC(OC(=O)c1c[nH]c3ccccc13)C2` (stereo not given in full), “inactive”. In the case of `CCCCCCCCc1ccc(S(=O)(=O)O)cc1` it was “inactive”. Take `COC(=O)c1ccc(OC)cc1`: the Potency entry was “inactive”.
